Results filed as inconclusive are left out. Activity calls are given as the source filed them. The calls were made as follows: active = hit-call score of the fitted dose curve at least 0.9, where 1 is the maximum; inconclusive = response in the unintended direction; inactive = score below 0.9.
Tests used:
[1] = biological target: D(1A) dopamine receptor (Homo sapiens) (UniProt P21728); assay: NVS_GPCR_hDRD1: NovaScreen (NVS) G Protein-Coupled Receptor Assay for human Dopamine Receptor D1 (DRD1) (AID 2283269)
Sequence of D(1A) dopamine receptor (Homo sapiens) (P21728 whole entry, looked up): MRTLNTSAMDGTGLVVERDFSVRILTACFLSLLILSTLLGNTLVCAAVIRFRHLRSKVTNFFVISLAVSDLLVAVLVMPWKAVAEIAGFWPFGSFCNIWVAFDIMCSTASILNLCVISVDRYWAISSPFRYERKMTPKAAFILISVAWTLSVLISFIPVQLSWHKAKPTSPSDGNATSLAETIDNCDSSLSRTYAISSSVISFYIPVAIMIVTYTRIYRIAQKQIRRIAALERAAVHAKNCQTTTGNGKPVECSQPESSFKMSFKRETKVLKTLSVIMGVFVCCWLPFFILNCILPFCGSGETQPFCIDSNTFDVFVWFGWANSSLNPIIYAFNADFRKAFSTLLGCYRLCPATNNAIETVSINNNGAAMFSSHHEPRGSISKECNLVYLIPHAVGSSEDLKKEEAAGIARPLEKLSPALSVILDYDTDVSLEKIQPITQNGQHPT
Method in brief: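 Cell-free competition with radioligand, filter-trapped and scintillation-counted 1 h post-dose, using HEK293-derived human D1 preparation. Duplicate single-point testing at 25 uM first, then concentration series for actives; DMSO served as baseline, loss-of-signal scored.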

[2] = biological target: human Neuropeptide Receptor Y1 (NPY1), NPY1R (gene 4886) (UniProt P25929); assay: NVS_GPCR_hNPY1: NovaScreen (NVS) G Protein-Coupled Receptor Assay for human Neuropeptide Receptor Y1 (NPY1) (AID 2283276)
Method in brief: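 Displacement of specific radioligand from NPY1 receptor of SK-N-MC origin, read by filtration and scintillation after 1 h. Compounds first tested at 25 uM in duplicate, then actives in concentration series; signal loss relative to DMSO.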

[3] = biological target: Muscarinic acetylcholine receptor M2 (Homo sapiens) (UniProt P08172); assay: NVS_GPCR_hM2: NovaScreen (NVS) G Protein-Coupled Receptor Assay for human Muscarinic, M2 Receptor (AID 2283273)
Sequence of Muscarinic acetylcholine receptor M2 (Homo sapiens) (P08172 whole entry, looked up): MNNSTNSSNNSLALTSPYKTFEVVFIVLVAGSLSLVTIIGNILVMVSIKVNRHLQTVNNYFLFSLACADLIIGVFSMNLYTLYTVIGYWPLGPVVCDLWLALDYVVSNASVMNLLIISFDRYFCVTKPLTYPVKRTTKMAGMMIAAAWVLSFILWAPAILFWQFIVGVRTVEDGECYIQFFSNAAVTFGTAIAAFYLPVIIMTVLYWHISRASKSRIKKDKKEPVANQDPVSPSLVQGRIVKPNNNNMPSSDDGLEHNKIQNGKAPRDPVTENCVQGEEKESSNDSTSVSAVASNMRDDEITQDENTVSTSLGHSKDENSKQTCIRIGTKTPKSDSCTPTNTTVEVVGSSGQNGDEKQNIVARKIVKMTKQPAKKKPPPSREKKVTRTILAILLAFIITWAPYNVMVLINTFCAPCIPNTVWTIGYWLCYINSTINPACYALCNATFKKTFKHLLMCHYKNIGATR
Method in brief: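 Radioligand competition binding, cell-free, receptor from CHO; 1 h incubation; scintillation detection. Primary testing at 25 uM in duplicate.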

[4] = biological target: human Adrenergic, Beta 1 Receptor (Adrb1), ADRB1 (gene 153) (UniProt P08588); assay: NVS_GPCR_hAdrb1: NovaScreen (NVS) G Protein-Coupled Receptor Assay for human Adrenergic, Beta 1 Receptor (Adrb1) (AID 2283258)
Sequence of human Adrenergic, Beta 1 Receptor (Adrb1), ADRB1 (gene 153) (P08588 whole entry, looked up): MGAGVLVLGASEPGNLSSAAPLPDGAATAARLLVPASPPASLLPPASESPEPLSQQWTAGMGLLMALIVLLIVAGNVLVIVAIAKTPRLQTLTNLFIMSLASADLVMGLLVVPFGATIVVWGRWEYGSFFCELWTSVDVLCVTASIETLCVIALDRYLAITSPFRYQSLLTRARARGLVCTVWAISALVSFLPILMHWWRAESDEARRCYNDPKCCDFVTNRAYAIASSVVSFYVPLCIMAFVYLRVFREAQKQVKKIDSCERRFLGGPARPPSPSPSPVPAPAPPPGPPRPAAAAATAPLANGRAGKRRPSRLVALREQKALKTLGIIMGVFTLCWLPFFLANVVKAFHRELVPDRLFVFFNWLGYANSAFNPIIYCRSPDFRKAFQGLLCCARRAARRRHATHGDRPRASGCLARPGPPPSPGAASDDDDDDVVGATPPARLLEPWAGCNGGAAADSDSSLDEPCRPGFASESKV
Method in brief: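 Membranes/protein extracted from human neuroepithelioma cells, radioligand competition binding read by filtration and scintillation 2 h post-dose. Single 25 uM duplicate screen, then concentration-response follow-up; DMSO as negative control.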

[5] = biological target: human Dopamine Receptor D2 (DRD2), DRD2 (gene 1813) (UniProt P14416); assay: NVS_GPCR_hDRD2s: NovaScreen (NVS) G Protein-Coupled Receptor Assay for human Dopamine Receptor D2 (DRD2) (AID 2283266)
Sequence of human Dopamine Receptor D2 (DRD2), DRD2 (gene 1813) (P14416 whole entry, looked up): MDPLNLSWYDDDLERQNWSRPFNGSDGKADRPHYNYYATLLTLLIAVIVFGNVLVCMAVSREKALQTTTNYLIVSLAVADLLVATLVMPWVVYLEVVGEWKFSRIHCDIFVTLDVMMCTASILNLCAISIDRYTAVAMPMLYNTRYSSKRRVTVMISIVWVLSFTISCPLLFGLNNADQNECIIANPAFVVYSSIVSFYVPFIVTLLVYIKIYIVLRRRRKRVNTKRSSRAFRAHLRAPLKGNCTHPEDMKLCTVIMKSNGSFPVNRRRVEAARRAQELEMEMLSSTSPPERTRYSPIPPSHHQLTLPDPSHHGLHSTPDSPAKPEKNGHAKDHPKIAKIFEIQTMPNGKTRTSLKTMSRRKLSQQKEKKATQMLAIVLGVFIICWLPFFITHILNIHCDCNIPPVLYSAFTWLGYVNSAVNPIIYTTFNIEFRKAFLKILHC
Method in brief: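 Test compound (25 uM, duplicate in the primary screen; concentration series at follow-up) competed with radioligand for human DRD2 in CHO-derived membrane protein. Filter-based scintillation counting was done 1.5 hours after dosing, with loss of signal analysed against DMSO.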

[6] = biological target: guinea pig Opioid, Kappa 1 Receptor (OpiateK), OPRK1 (gene 100135587) (UniProt P41144); assay: NVS_GPCR_gOpiateK: NovaScreen (NVS) G Protein-Coupled Receptor Assay for guinea pig Opioid, Kappa 1 Receptor (OpiateK) (AID 2283252);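 also: radioligand displacement from kappa opioid receptor in guinea pig cerebellar membranes; active means reduced radioligand binding relative to DMSO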
Sequence of guinea pig Opioid, Kappa 1 Receptor (OpiateK), OPRK1 (gene 100135587) (P41144 whole entry, looked up): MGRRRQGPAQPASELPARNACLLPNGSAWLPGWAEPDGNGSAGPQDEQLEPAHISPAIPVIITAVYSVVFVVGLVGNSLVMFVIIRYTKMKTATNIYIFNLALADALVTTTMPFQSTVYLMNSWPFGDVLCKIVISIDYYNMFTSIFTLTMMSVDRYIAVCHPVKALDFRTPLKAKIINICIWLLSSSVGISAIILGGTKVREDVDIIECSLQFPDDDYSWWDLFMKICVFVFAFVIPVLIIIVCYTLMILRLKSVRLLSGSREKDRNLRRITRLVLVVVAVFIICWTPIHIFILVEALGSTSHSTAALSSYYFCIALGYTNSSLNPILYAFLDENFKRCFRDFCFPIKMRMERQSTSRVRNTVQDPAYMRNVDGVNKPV
Method in brief: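 Radioligand competition binding using guinea pig cerebellum membrane fraction; 2 h exposure; filter radiodetection. Single concentration 25 uM (duplicate), follow-up concentration-response for actives.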

[7] = biological target: human Serotonin, 5-Hydroxytryptamine Receptor 6 (5HT6), HTR6 (gene 3362) (UniProt P50406); assay: NVS_GPCR_h5HT6: NovaScreen (NVS) G Protein-Coupled Receptor Assay for human Serotonin, 5-Hydroxytryptamine Receptor 6 (5HT6) (AID 2283253)
Sequence of human Serotonin, 5-Hydroxytryptamine Receptor 6 (5HT6), HTR6 (gene 3362) (P50406 whole entry, looked up): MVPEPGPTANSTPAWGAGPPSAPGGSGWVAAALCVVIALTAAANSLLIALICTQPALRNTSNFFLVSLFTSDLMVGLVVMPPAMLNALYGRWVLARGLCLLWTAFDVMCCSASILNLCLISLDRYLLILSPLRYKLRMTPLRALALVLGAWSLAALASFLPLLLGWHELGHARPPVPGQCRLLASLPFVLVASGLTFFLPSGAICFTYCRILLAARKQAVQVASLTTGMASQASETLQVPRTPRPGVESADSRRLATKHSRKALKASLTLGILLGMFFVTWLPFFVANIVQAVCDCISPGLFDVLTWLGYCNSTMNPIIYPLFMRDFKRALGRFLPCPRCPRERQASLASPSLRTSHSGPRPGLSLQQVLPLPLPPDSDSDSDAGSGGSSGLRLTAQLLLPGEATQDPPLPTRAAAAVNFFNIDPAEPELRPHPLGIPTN
Method in brief: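 Filter scintillation counting of radioligand displacement from HEK293-expressed 5HT6, 1 hour post-dose, with loss of signal relative to DMSO. Single 25 uM duplicates first, with concentration series for confirmation.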

[8] = biological target: human Adenosine A1 Receptor (AdoRA1), ADORA1 (gene 134) (UniProt P30542); assay: NVS_GPCR_hAdoRA1: NovaScreen (NVS) G Protein-Coupled Receptor Assay for human Adenosine A1 Receptor (AdoRA1) (AID 2283254)
Sequence of human Adenosine A1 Receptor (AdoRA1), ADORA1 (gene 134) (P30542 whole entry, looked up): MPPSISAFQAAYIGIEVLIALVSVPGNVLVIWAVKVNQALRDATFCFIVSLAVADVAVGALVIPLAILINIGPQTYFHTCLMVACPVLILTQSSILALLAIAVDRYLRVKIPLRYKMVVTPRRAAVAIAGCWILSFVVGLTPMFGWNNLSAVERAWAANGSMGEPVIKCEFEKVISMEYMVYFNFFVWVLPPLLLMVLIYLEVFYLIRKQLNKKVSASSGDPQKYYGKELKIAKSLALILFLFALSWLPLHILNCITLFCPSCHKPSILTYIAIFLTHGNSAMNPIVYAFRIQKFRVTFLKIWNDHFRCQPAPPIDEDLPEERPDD
Method in brief: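 Radioligand competition binding on human cortical membranes, 1 h after compound addition; bound radioactivity read by filtration and scintillation counting. Loss of signal versus DMSO baseline scored as displacement; primary screen duplicate at 25 uM, actives retested in concentration series.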

[9] = biological target: human Serotonin, 5-Hydroxytryptamine Receptor 7 (5HT7), HTR7 (gene 3363) (UniProt P34969); assay: NVS_GPCR_h5HT7: NovaScreen (NVS) G Protein-Coupled Receptor Assay for human Serotonin, 5-Hydroxytryptamine Receptor 7 (5HT7) (AID 2283255);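 also: hits reduce specific radioligand binding relative to DMSO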
Sequence of human Serotonin, 5-Hydroxytryptamine Receptor 7 (5HT7), HTR7 (gene 3363) (P34969 whole entry, looked up): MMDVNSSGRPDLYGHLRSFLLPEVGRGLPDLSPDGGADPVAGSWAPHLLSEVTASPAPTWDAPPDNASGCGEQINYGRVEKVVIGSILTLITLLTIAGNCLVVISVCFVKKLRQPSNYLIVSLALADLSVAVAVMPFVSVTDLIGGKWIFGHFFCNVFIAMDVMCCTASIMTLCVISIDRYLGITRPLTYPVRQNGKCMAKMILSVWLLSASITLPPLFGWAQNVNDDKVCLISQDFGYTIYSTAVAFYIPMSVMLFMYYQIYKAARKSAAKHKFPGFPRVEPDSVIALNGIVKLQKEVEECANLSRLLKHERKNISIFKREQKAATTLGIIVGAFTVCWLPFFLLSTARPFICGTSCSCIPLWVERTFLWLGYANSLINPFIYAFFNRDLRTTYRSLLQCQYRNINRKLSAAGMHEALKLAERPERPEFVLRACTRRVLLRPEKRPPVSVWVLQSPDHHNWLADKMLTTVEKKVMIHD
Method in brief: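 Filter-bound radioactivity counted after 1 h, with loss of specific radioligand binding fitted against DMSO. Membrane protein came from CHO cells expressing human 5HT7. Chemicals were tested first at 25 uM in duplicate, then in concentration series if active.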

[10] = biological target: human Adenosine A2a Receptor (AdoRA2a), ADORA2A (gene 135) (UniProt P29274); assay: NVS_GPCR_hAdoRA2a: NovaScreen (NVS) G Protein-Coupled Receptor Assay for human Adenosine A2a Receptor (AdoRA2a) (AID 2283256)
Sequence of human Adenosine A2a Receptor (AdoRA2a), ADORA2A (gene 135) (P29274 whole entry, looked up): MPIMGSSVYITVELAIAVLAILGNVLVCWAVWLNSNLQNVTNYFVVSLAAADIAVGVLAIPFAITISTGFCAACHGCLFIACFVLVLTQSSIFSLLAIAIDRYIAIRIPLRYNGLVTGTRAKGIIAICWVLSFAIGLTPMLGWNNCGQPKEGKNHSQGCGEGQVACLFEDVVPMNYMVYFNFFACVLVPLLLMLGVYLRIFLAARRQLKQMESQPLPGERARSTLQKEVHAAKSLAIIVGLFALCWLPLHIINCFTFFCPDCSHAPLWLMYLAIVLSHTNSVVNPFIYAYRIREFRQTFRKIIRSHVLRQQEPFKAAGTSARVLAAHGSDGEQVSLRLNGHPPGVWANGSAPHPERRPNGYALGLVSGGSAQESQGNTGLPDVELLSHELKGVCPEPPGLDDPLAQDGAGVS
Method in brief: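 HEK293-derived receptor preparation, radioligand displacement, 1.5 h, filtration + scintillation read. Loss of bound signal scored vs DMSO. Single-point 25 uM in duplicate first, then concentration-response for actives.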

[11] = biological target: human Adrenergic, Alpha 2A Receptor (Adra2A), ADRA2A (gene 150) (UniProt P08913); assay: NVS_GPCR_hAdra2A: NovaScreen (NVS) G Protein-Coupled Receptor Assay for human Adrenergic, Alpha 2A Receptor (Adra2A) (AID 2283257)
Sequence of human Adrenergic, Alpha 2A Receptor (Adra2A), ADRA2A (gene 150) (P08913 whole entry, looked up): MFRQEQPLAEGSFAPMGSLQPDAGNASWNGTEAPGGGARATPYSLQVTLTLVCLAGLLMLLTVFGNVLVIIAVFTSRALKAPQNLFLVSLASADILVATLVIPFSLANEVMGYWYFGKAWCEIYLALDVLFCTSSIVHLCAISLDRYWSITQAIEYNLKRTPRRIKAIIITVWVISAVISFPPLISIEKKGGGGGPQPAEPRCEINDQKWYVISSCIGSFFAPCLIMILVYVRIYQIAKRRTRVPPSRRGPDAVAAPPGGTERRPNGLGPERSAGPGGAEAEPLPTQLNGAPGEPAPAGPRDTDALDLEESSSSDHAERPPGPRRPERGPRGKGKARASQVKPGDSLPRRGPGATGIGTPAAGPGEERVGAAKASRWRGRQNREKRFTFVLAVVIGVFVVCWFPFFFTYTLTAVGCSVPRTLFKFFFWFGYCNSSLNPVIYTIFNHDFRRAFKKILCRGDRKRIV
Method in brief: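 Displacement of a specific radioligand from HT29 membrane protein was counted by filter scintillation after 1 h. Compounds were screened in duplicate at 25 uM, and actives were retested in concentration series. Fitting was positive-direction against DMSO.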

[12] = biological target: human Adrenergic, Alpha 2c Receptor (Adra2C), ADRA2C (gene 152) (UniProt P18825); assay: NVS_GPCR_hAdra2C: NovaScreen (NVS) G Protein-Coupled Receptor Assay for human Adrenergic, Alpha 2c Receptor (Adra2C) (AID 2283259)
Sequence of human Adrenergic, Alpha 2c Receptor (Adra2C), ADRA2C (gene 152) (P18825 whole entry, looked up): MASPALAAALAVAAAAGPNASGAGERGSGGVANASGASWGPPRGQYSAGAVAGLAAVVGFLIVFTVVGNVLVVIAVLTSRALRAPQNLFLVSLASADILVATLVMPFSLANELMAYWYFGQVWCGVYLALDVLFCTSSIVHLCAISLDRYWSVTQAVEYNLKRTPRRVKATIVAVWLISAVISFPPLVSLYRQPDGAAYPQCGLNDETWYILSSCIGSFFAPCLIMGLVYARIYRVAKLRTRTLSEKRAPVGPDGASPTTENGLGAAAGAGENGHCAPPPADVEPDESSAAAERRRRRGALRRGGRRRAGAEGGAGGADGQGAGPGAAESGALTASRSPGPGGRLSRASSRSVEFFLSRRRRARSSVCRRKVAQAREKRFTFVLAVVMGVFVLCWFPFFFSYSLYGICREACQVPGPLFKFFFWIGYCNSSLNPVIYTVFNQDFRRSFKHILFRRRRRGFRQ
Method in brief: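 Screened first in duplicate at 25 uM, with actives then run as concentration series. Membranes from Sf9 cells were exposed for 1 h, and displacement of radioligand was counted after filtration, using DMSO as baseline.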

[13] = biological target: Type-1 angiotensin II receptor (Homo sapiens) (UniProt P30556); assay: NVS_GPCR_hAT1: NovaScreen (NVS) G Protein-Coupled Receptor Assay for human Angiotensin II receptor type 1 (AT1) (AID 2283263)
Method in brief: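 Hits from a 25 uM duplicate screen (threshold e.g. 30% inhibition) were run in concentration-response with 50 uM top concentration. Displacement of specific radioligand from KAN-TS membrane preparations measured after 3 h by filter scintillation, DMSO as baseline.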

[14] = biological target: Neuropeptide Y receptor type 2 (Homo sapiens) (UniProt P49146); assay: NVS_GPCR_hNPY2: NovaScreen (NVS) G Protein-Coupled Receptor Assay for human Neuropeptide Receptor Y2 (NPY2) (AID 2283277)
Method in brief: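 Chemicals were first tested in duplicate at 25 uM, then actives in singleton concentration series to 50 uM. Tracer binding to SK-N-MC-derived protein measured cell-free after 1 h via filter scintillation; signal loss relative to DMSO.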

[15] = biological target: Muscarinic acetylcholine receptor M3 (Homo sapiens) (UniProt P20309); assay: NVS_GPCR_hM3: NovaScreen (NVS) G Protein-Coupled Receptor Assay for human Muscarinic, M3 Receptor (AID 2283272)
Method in brief: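 Radioligand displacement binding on human M3 receptor in CHO-derived membranes, 1 h incubation, filter-based scintillation counting. Primary screen in duplicate at 25 uM; actives followed up in concentration series; loss of signal versus DMSO.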

[16] = biological target: human Muscarinic, M4 Receptor, CHRM4 (gene 1132) (UniProt P08173); assay: NVS_GPCR_hM4: NovaScreen (NVS) G Protein-Coupled Receptor Assay for human Muscarinic, M4 Receptor (AID 2283274)
Method in brief: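 Filter-based scintillation counting of radioligand bound to CHO-expressed human M4 preparations after 1 h; loss of signal fitted versus DMSO. Initial duplicate testing at 25 uM, concentration-response follow-up for actives.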

[17] = biological target: human Endothelin Receptor Type B (ETB), EDNRB (gene 1910) (UniProt P24530); assay: NVS_GPCR_hETB: NovaScreen (NVS) G Protein-Coupled Receptor Assay for human Endothelin Receptor Type B (ETB) (AID 2283267)
Method in brief: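 Filter-based scintillation readout of radioligand displacement, 4 h, using membranes from human astrocytoma cells. Actives from a 25 uM duplicate screen were retested in concentration-response (top 50 uM) relative to DMSO baseline.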

[18] = biological target: human Histamine 1 Receptor (H1), HRH1 (gene 3269) (UniProt P35367); assay: NVS_GPCR_hH1: NovaScreen (NVS) G Protein-Coupled Receptor Assay for human Histamine 1 Receptor (H1) (AID 2283268)
Method in brief: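 Filter-based scintillation detection of radioligand binding to human H1, 1 h incubation; chemicals screened in duplicate at 25 uM, then concentration-response; signal loss relative to DMSO taken as activity.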

[19] = biological target: Muscarinic acetylcholine receptor M1 (Homo sapiens) (UniProt P11229); assay: NVS_GPCR_hM1: NovaScreen (NVS) G Protein-Coupled Receptor Assay for human Muscarinic, M1 Receptor (AID 2283270)
Method in brief: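 Actives from a duplicate 25 uM single-point screen were retested in concentration series. Binding measured as displacement of a radioligand from CHO-derived receptor preparation, 1 h incubation, filtration and scintillation counting, analysed as signal loss against DMSO.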

[20] = biological target: Beta-2 adrenergic receptor (Homo sapiens) (UniProt P07550); assay: NVS_GPCR_hAdrb2: NovaScreen (NVS) G Protein-Coupled Receptor Assay for human Adrenergic, Beta 2 Receptor (Adrb2) (AID 2283261)
Method in brief: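 Compounds screened in duplicate at 25 uM, then actives in concentration series. Human beta-2 receptor from CHO material, cell-free; radioligand displacement after 1 h measured by filtration and scintillation against DMSO baseline.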

O=c1ssc(Cl)c1Cl
AC50 [1]: 1.21 µM (active)

ClC(Cl)c1ccccc1
AC50 [2]: 5.17 µM (active)

Nc1ccc([N+](=O)[O-])cc1Cl
outcome [1]: inactive

CC(C)Nc1ccc(Nc2ccccc2)cc1
AC50 [1]: 25 µM (active)
AC50 [3]: 2.71 µM (active)

CCCN(CCC)c1c([N+](=O)[O-])cc(C(C)C)cc1[N+](=O)[O-]
outcome [4]: inactive
outcome [5]: inactive

Oc1ccccc1Br
outcome [1]: inactive

CSC(C)(C)C=NO
outcome [6]: inactive
outcome [7]: inactive
outcome [8]: inactive
outcome [9]: inactive
outcome [10]: inactive
outcome [11]: inactive
outcome [12]: inactive
outcome [13]: inactive
outcome [1]: inactive
outcome [3]: inactive

CC(C)(C)OOC(C)(C)C
outcome [3]: inactive

Nc1ccc(Cl)cc1
outcome [14]: inactive

Cc1cc(C)c(C(=O)P(=O)(c2ccccc2)c2ccccc2)c(C)c1
AC50 [6]: 25 µM (active)
AC50 [8]: 36 µM (active)

Cc1ccc2c(c1N)C(=O)c1ccccc1C2=O
AC50 [8]: 16.3 µM (active)
AC50 [10]: 4.77 µM (active)

Nc1cc2c3c(c1)C(c1ccccc1)=N[C@@H](NC(=O)c1cccnc1)C(=O)N3CC2
outcome [9]: inactive

CCOP(=S)(Oc1ccc([N+](=O)[O-])cc1)c1ccccc1 (stereo unspecified)
outcome [4]: inactive
outcome [1]: inactive
outcome [15]: inactive
outcome [16]: inactive

CCNc1nc(Cl)nc(NC(C)(C)C)n1
outcome [8]: inactive

CCC(C)(C)c1ccc(O)cc1
outcome [7]: inactive
outcome [3]: inactive

CCCCN(CCCC)SN(C)C(=O)Oc1cccc2c1OC(C)(C)C2
outcome [4]: inactive
outcome [17]: inactive
outcome [18]: inactive

CCCCCCCc1ccc(O)cc1
outcome [12]: inactive

CC1(C)CN=C(NN=C(/C=C/c2ccc(C(F)(F)F)cc2)/C=C/c2ccc(C(F)(F)F)cc2)NC1
AC50 [12]: 8.95 µM (active)
AC50 [19]: 19.6 µM (active)

COP(N)(=S)OC
outcome [1]: inactive

ClC1=C(Cl)C2(Cl)C3C(Cl)C(Cl)CC3C1(Cl)C2(Cl)Cl (stereo unspecified)
outcome [20]: inactive
outcome [5]: inactive

O=[N+]([O-])c1cc(Cl)ccc1Cl
outcome [10]: inactive

CC(Cc1ccc(OCC(=O)O)cc1)NCC(O)c1csc(C(F)(F)F)n1 (stereo unspecified)
AC50 [11]: 25 µM (active)

N#Cc1c(-c2ccc(Cl)cc2)[nH]c(C(F)(F)F)c1Br
outcome [10]: inactive
outcome [1]: inactive

CCCCOCCOP(=O)(OCCOCCCC)OCCOCCCC
AC50 [6]: 16.5 µM (active)

Reference: PubChem BioAssay (EPA / NIEHS)
